Test results as given in PubChem BioAssay AID488789 (Broad Institute, 2010).
Results with a measured potency or affinity are listed apart. Records with an inconclusive call do not appear.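 The calls were made as follows: active = samples whose fitted half-maximal inhibition concentration is no more than ten times the top valid dose tested; inconclusive = flat response between -70 and -30, or invalid curve fit; inactive = flat within 30 of zero, potency above limit, or signal rising.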

Biological target: Trypsin (Sus scrofa) (UniProt P00761)
Sequence (P00761 whole entry, looked up): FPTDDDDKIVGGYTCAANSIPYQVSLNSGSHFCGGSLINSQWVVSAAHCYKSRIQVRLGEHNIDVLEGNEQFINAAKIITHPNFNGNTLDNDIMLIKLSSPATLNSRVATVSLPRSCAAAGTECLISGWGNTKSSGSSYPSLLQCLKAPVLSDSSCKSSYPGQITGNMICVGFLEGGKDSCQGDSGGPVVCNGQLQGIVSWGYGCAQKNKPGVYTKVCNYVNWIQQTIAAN
Experiment: porcine trypsin inhibitors, dose response, selectivity assay for Rce1 protease inhibitor project, biochemical, quenched peptide fluorescence, cherry-pick (AID 488789);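 also: more negative means stronger trypsin inhibition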
Details: quenched peptide cleavage fluorescence; series mostly up to 10 µM; activity change, negative = inhibition: at the top concentration

Activity change, negative = inhibition, inactive:
Nc1nnnn1/N=C/c1cccc(OCc2ccccc2Cl)c1 22.5%
O=C(Nc1ccc(F)cc1)Oc1ccccc1N1CCOCC1 -3.6%
CCC(=O)Nc1cccc(NC(=S)NC(=O)c2cccs2)c1 7.96%
CCCCOC(=O)Nc1nc(C)c(C(=O)OCC)s1 -2.2%
COC(C/C=C/[C@@H](O)[C@H](C)OCc1ccccc1)OC 23%
CC(C)CC(=O)Nc1ccc2oc(-c3cccnc3)nc2c1 44.1%
CCN(Cc1ccccc1)S(=O)(=O)c1ccc(C(=O)N(CCCN(C)C)c2nc3c(C)c(C)ccc3s2)cc1 23.7%
CCCCCCCCCCC[N+](C)(C)CC/C=C1/c2ccccc2Sc2ccc(Cl)cc21 -9.31%
CCCCCCCCCCOC(=O)Cn1c(COc2ccc(C)cc2)[n+](C)c2ccccc21 0.202%
CC(C)c1c(C(=O)N/N=C/c2c[nH]c3ccccc23)nnn1-c1nonc1N -3.47%
CC(C)CNC(=O)Nc1ccc(F)c(Cl)c1 7.58%
COc1cc(OC)cc(-c2ncc3ccccn23)c1 -4.15%
C[n+]1c2n(c3ccccc31)N=C(c1cc(C(C)(C)C)c(O)c(C(C)(C)C)c1)CS2 5.04%
O=C1CCN(Cc2ccccc2)CCN1[C@H](CSc1ccccc1)Cc1ccccc1 11%
Cc1ccc(-c2nc(Nc3ccc(N4CCOCC4)cc3)c3ccccc3n2)cc1 6.86%
COc1ccc([N+](=O)[O-])cc1CSc1ccccn1 5.96%
COc1ccc2[nH]c(C(=O)NCCCn3ccnc3)cc2c1 10.5%
CCSc1nc2c(c(=O)[nH]1)C(c1ccccn1)C1=C(CC(C)(C)CC1=O)N2 (configuration not stated) 11.7%
CC(=O)c1c(C)oc2ccc(NS(=O)(=O)c3ccc(C(=O)O)cc3)cc12 24%
COC(=O)C(Cc1ccccc1)OS(N)(=O)=O (configuration not stated) 18.6%
CS(=O)(=O)Nc1ccccc1C(=O)NC1CC2CCC1C2 (configuration not stated) 8%
Nc1c(Cl)cc(C2=NCCn3nc4cc(C(F)(F)F)ccc4c32)cc1Cl 5.69%
CC1CCN(C(=O)C2CCN(S(=O)(=O)c3ccc(-n4cnnn4)cc3)CC2)CC1 9.4%
O=C(Nc1ccc(S(=O)(=O)Nc2ccccc2)cc1)C1COc2ccccc2O1 (configuration not stated) 0.348%
O=C(CCCn1c(=O)[nH]c2ccc(Br)cc2c1=O)NCc1ccc(Cl)cc1 -3.19%
CC(C)[C@H](NC(=O)OCc1ccccc1)C(=O)OCC(=O)Nc1c(F)cccc1F -4.5%
CCO[C@@H]1OC(C(=O)N2CCN(Cc3ccccc3)CC2)=C[C@H](c2ccccc2)[C@H]1CCCO 12.4%
Cc1ccc(S(=O)(=O)CC(=O)N2CCN(c3ccccc3F)CC2)cc1 12.2%
O=c1c(-c2ccccc2)c(O)c2ccccc2n1-c1ccccc1 11.5%
CCSCCOC(=O)C1=C(C)NC(=O)NC1c1ccccc1 (configuration not stated) 11.1%
c1cnn(Cc2cnc(N3CCOCC3)s2)c1 1.49%
Cc1nc(N2CCOCC2)c2cc(-c3ccccc3)sc2n1 7.9%
COc1ccc(OC)c(/C=N/c2c(-c3ccc(O)c(OC)c3)nc3ccccn23)c1 -7.37%
Cc1cc(C(=O)N[C@H](c2ccccc2)[C@@]2(C)C[C@@H]2[C@@H](C)C(=O)Nc2ccc3ccccc3c2)n(C)n1 15.2%
CCOC(=O)c1cc(-c2ccccc2)sc1NC(=O)C(C)Sc1nnnn1C (configuration not stated) 7.62%
CCN1CCN(CC(O)COc2ccc3c(C)cc(=O)oc3c2)CC1 (configuration not stated) 11.8%
O=C(CCNS(=O)(=O)c1ccc2[nH]c(=O)oc2c1)NCc1ccccc1 8.03%
